In the supplement of paper PMC10849652 one finds log2 fold change data, which are given here for 23 targets.

Targets with a hit are over-represented here; the source holds about 7,900 in all. About 0.6% of all pairs of compound and target were hits. A number with no mark means an inactive call.

Sequence of UniProt O15066 (O15066 whole entry, looked up): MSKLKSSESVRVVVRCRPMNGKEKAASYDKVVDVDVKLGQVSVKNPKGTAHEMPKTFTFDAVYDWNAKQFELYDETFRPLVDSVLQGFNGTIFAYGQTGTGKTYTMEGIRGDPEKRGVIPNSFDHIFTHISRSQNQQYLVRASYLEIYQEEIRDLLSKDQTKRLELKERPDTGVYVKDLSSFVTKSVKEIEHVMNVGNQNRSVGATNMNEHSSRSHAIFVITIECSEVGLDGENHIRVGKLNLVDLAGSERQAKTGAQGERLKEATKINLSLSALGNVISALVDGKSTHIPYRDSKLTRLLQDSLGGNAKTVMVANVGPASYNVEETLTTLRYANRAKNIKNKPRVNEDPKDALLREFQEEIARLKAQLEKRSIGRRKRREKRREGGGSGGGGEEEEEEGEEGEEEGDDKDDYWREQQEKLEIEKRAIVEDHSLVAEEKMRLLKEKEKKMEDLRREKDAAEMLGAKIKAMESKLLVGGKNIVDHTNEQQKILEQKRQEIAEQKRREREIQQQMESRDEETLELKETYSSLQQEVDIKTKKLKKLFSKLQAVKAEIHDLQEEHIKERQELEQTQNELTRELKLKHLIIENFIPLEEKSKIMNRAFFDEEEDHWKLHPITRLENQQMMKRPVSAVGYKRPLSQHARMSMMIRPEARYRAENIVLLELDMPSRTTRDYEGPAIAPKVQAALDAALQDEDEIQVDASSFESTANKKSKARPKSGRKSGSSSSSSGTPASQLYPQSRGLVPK
Sequence of UniProt P43361 (P43361 whole entry, looked up): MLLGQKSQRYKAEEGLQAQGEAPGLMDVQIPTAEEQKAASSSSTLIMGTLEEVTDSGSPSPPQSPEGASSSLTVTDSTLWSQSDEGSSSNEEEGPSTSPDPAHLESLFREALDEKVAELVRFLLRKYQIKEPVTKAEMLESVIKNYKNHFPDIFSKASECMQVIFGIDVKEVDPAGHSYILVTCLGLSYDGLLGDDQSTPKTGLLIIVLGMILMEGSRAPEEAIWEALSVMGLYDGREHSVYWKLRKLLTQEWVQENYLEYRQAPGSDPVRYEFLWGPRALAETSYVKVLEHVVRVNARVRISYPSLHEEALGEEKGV
Sequence of UniProt Q9H6K1 (Q9H6K1 whole entry, looked up): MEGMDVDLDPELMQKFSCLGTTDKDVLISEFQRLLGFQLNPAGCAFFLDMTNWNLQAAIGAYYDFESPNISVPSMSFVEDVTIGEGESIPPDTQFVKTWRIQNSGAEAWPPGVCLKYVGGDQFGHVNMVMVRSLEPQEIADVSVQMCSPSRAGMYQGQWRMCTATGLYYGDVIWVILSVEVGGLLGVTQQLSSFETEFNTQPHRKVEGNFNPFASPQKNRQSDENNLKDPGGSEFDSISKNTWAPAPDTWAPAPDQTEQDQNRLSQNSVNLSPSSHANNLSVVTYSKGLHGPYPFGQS
Sequence of UniProt Q14680 (Q14680 whole entry, looked up): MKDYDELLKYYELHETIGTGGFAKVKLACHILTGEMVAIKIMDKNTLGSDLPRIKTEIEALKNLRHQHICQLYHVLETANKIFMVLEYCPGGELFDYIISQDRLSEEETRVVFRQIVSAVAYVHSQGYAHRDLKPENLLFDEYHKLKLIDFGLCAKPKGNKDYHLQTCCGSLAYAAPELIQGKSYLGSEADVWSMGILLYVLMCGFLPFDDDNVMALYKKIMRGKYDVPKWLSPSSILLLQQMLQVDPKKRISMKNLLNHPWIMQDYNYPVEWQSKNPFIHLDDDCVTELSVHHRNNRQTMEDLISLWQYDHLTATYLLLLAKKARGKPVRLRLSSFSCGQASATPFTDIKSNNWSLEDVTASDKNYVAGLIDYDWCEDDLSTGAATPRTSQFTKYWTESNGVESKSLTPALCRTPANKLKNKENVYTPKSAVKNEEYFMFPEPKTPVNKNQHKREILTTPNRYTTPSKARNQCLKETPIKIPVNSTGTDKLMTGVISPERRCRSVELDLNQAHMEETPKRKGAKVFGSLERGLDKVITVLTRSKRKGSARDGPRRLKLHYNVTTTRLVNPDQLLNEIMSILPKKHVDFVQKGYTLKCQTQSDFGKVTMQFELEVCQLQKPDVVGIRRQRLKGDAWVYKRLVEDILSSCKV
Sequence of UniProt A4D2B0 (A4D2B0 whole entry, looked up): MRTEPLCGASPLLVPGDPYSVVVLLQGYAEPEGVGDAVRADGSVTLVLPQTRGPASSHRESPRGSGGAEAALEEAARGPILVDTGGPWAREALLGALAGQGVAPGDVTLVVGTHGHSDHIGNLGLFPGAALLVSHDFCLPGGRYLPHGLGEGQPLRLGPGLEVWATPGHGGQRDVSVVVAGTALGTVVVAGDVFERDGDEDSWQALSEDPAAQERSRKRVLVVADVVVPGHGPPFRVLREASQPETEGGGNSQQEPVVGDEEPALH
Sequence of UniProt Q92551 (Q92551 whole entry, looked up): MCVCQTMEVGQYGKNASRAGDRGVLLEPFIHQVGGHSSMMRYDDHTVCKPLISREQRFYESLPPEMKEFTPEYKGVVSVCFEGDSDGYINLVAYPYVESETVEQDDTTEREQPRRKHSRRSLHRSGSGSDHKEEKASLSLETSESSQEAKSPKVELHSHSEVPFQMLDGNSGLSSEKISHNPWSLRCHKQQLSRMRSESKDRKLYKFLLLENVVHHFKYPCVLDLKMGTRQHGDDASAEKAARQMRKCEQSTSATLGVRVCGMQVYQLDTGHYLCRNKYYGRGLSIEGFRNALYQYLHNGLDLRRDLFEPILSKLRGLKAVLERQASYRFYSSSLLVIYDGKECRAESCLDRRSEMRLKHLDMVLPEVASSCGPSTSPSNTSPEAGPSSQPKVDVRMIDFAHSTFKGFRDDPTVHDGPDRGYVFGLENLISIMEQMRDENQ
Sequence of UniProt Q96G25 (Q96G25 whole entry, looked up): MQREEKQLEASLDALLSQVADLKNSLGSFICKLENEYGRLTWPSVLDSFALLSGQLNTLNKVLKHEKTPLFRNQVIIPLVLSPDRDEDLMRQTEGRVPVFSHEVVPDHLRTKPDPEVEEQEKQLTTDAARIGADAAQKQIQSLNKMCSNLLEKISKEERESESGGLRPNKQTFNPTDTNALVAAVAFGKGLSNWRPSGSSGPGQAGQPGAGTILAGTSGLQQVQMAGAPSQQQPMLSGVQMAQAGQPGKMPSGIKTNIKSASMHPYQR
Sequence of UniProt Q71SY5 (Q71SY5 whole entry, looked up): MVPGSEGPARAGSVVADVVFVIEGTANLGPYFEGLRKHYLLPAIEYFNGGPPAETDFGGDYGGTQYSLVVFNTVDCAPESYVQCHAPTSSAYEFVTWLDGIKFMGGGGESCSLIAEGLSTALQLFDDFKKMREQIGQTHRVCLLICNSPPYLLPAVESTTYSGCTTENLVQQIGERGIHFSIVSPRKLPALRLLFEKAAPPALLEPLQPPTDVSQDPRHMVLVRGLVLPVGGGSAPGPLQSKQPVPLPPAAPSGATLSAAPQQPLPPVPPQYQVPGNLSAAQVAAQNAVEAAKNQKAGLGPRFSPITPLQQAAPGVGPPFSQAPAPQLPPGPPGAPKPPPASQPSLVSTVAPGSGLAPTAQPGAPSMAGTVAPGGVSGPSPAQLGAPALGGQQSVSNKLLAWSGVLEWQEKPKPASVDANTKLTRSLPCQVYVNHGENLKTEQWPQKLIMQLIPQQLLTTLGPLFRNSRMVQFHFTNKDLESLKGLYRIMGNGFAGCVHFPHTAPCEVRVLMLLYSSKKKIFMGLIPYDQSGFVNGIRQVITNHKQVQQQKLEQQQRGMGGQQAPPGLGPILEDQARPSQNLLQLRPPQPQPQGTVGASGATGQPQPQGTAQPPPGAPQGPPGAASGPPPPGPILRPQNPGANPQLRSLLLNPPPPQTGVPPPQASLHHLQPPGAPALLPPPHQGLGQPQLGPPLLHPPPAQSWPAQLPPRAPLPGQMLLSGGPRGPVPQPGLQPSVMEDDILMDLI
Sequence of UniProt Q9Y2E5 (Q9Y2E5 whole entry, looked up): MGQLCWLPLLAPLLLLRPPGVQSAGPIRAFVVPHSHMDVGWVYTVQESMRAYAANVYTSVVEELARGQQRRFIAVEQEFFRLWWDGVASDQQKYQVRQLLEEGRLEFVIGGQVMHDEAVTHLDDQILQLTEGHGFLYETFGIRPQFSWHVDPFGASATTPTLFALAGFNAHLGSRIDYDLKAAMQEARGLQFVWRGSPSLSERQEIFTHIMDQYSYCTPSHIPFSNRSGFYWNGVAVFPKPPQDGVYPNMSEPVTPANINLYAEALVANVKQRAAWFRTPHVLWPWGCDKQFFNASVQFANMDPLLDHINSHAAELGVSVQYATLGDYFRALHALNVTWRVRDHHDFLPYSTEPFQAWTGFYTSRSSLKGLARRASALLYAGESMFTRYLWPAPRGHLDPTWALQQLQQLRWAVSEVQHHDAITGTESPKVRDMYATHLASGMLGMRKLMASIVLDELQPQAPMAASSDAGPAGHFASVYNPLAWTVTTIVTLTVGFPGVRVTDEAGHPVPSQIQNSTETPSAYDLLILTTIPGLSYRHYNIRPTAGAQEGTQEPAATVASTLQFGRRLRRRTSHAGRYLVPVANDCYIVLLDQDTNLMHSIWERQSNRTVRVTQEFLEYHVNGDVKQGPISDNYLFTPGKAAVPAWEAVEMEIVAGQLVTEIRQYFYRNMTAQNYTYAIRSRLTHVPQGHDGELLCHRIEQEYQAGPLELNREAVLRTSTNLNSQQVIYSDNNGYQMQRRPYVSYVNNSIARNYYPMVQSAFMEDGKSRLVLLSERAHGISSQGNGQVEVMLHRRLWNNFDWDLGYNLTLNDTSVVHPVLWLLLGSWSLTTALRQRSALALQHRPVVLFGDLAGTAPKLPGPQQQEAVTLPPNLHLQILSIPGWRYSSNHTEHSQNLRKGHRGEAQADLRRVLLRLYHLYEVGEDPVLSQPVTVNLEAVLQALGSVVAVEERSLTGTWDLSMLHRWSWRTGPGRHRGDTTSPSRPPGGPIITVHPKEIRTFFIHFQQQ
Sequence of UniProt Q15528 (Q15528 whole entry, looked up): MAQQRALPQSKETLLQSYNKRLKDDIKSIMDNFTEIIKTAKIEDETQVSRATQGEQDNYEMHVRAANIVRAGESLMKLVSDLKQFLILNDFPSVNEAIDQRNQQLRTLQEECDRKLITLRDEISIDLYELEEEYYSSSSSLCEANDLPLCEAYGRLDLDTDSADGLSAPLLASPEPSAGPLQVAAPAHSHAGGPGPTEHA

Compound in this test: CCn1c(C(=O)N(C2CC2)C2CC2)cc2c3c(ncn3C)c(Nc3cc(C)n(C)n3)nc21
The test is described as follows: log2 fold change, soluble protein after heating vs DMSO (PISA); higher = thermal stabilisation; K562 cells, 10 uM, 30 min; active = over 0.2 and 3.5 SD of the protein, either way, in both replicates (recomputed). The method, boiled down:
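K562 cells (2×10^6 cells/mL) were treated with 10 μM compound for 30 min, and aliquots were heated for 3 min over 48°C-58°C. Pooled aliquots were extracted in PBS with 0.5% NP-40 at 4°C, and the supernatant after 21,000xg for 90 min was measured by TMTpro 16plex LC-MS/MS with channel sums equalised. Reported thermal stability, relative to control samples and from duplicates, is a log2 fold change.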
Regarding LRBA, A0A494BZW2, the log2 fold change is -0.193.
Consider MED22 (UniProt Q15528), for which the log2 fold change is 0.134.
Consider LRFN1 (UniProt Q9P244), for which the log2 fold change was 0.07.
To ILRUN (UniProt Q9H6K1) belongs -0.013.
To MFSD1 isoform 6 (UniProt Q9H3U5) belongs -0.023; to MAN2B2 (UniProt Q9Y2E5), 0; to LENG8 (UniProt Q96PV6), 0.005.
For MFSD8 (UniProt Q8NHS3), the log2 fold change is 0.001.
Consider LUM (UniProt P51884), for which the log2 fold change was 0.2.
Take ITPRID2 (UniProt P28290): the log2 fold change was 0.078.
To METAP1D (UniProt Q6UB28) belongs -0.039; to MED8 isoform 2 (UniProt Q96G25), 0.009; to MARK2 (UniProt E9PC69), -0.137.
To KMT2C isoform 3 (UniProt Q8NEZ4) belongs 0.009; to MELK (UniProt Q14680), -0.009; to IP6K1 (UniProt Q92551), -0.253.
Turning to MED25 isoform 3 (UniProt Q71SY5), the log2 fold change was -0.076.
Under MBLAC1 (UniProt A4D2B0) stands 0.063; under KIF3B (UniProt O15066), -0.204.
ITM2B (UniProt Q9Y287): the log2 fold change was 0.001.
For MAGEA8 (UniProt P43361), the log2 fold change was -0.063.
Take MED17 (UniProt Q9NVC6): the log2 fold change was -0.027.
LPGAT1 (UniProt Q92604): the log2 fold change is -0.128.
